esBAF inh: Bmi1 luciferase reporter increase in mESCs, primary screen, esBAF inhibitor project, mouse ES cells, Bmi1 luciferase knock-in, single point; 24 h; 100% = twice the neutral-well signal; reporter increase, % at 12.5 µM; 350,000 compounds, 2% hits; in the data active means activation above about 40%; inconclusive means no clear call, values can overlap the other calls;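 further: a rise in the Bmi1 reporter signal indicates esBAF inhibition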
HSF-1 act: HSF-1 activators, primary screen, NIH3T3-HGL cells, MG132 stress, luminescence, single point. NIH3T3-HGL HSF-1 luciferase reporter, 8 h; 100% = twice DMSO control signal. activation, % at 9 µM. 300,000 compounds, 1.7% hits;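 active means mean replicate activation of at least 50% with a set share of replicates each reaching 50%; inconclusive means only one of those two conditions met; inactive means mean below 50% and too few replicates reaching it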
Wnt bcat act: Wnt/beta-catenin pathway activators, primary screen, cell-based, plate reader, single point | activation, % at 9.35 µM | AID 743398, 2014 | Wnt/beta-catenin reporter cell assay, activator | 300,000 compounds, 1.2% hits; in the data active means activation above about 30%, passing the limit was not always enough; inconclusive means no clear call, values can overlap the other calls
HSF1 inh: HSF1 inhibitors in luciferase reporter cells, primary screen, cell-based, NIH3T3, luminescence; AID 2098, 2009; 300,000 compounds, 0.77% hits; activity change, negative = inhibition, % at 7.5 µM (by protocol); NIH3T3-HGL HSE-luciferase, MG132-induced, luminescence 8 h; active compounds read low;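 active means more than half of replicate wells show activity change below -50%, luminescence cut by over half; inconclusive means some wells, but at most half, below -50%; inactive means no replicate well below -50%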;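 further: luciferase reports HSF-1 transcriptional activity via heat shock element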
MITF TRPM1 HTS: activators of MITF-driven TRPM1 promoter reporter, primary screen, cell-based, SK-MEL-5, luciferase, single point; 300,000 compounds, 0.75% hits; AID 588334, 2011; activation, % at 12.5 µM; SK-MEL-5 TRPM1-promoter luciferase, 24 h; % of positive control, neutral wells = 0;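 active means mean activation of at least 80% with every replicate also reaching 80%; inconclusive means mean reaches 80% but some replicate falls short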
esBAF Ring1 qPCR: Ring1 mRNA increase in mouse ESCs, confirmation, esBAF inhibitor project, cell-based, mouse ESC, RT-qPCR, cherry-pick. shares compounds with esBAF inh. mouse ESC E14, Ring1 mRNA RT-qPCR fold change. fold change at 33 µM. 550 tested, under 10 active;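 active means Ring1 gene expression raised more than 2-fold over untreated cells in both replicates at either tested dose; inconclusive means only one replicate above 2-fold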;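 further: Ring1 transcript normalised to actin housekeeping signal by TaqMan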
esBAF Fgf4 qPCR: Fgf4 mRNA decrease in mouse ESCs, confirmation, esBAF inhibitor project, cell-based, mouse ESC, RT-qPCR, cherry-pick | shares compounds with esBAF inh | 550 compounds, 4% hits | mouse ESC E14, Fgf4 mRNA qPCR fold change; active compounds read low | Fgf4 expression fold change at 33 µM;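 active means Fgf4 expression under 0.8 fold of control in both repeat measurements at one or both tested doses; inconclusive means under 0.8 fold in just a single repeat measurement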;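 further: Fgf4 transcript normalised to actin in duplex TaqMan qPCR; cells exposed to compound for 24 h before lysis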
esBAF Bmi1 qPCR: esBAF inhibition via Bmi1 de-repression, confirmation, cell-based, RT-qPCR, mouse ESC, single point, cherry-pick. shares compounds with esBAF inh. mouse ESE14 ES cells, Bmi1 mRNA qPCR fold; active compounds read high. fold change at 33 µM. 550 tested, under 10 active;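 active means Bmi1 expression fold change above 6 at either tested concentration, seen in replicate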;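 further: higher fold means more Bmi1 de-repression and stronger esBAF inhibition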
A549 tox SP: A549 cell cytotoxicity, cytotoxicity control, plate reader, single point, cherry-pick. shares compounds with esBAF inh. cell viability change % (negative = cytotoxic), % at 25 µM, hits read low. 550 tested, under 10 active. AID 743188, 2013; call rule not given here
HepG2 cytotox SP: HepG2 cell cytotoxicity, cytotoxicity control, plate reader, single point, cherry-pick; shares compounds with esBAF inh; active compounds read low; activity change, negative = inhibition, % at 25 µM; 550 compounds, 4% hits; AID 743189, 2013; in the data active means activity change below about -50%
HEK293 cytotox SP: HEK293 cell cytotoxicity, cytotoxicity control, plate reader, single point, cherry-pick; shares compounds with esBAF inh; activity change, negative = inhibition, % at 25 µM, hits read low; 550 compounds, 3% hits; AID 743190, 2013; in the data active means activity change below about -38%, passing the limit was not always enough
Numbers stand for hits; – = inactive; ? = inconclusive; · = no result given. Rows were chosen to be rich in hits. Some 3.8% of all compounds tested hit in one or more screens of this group.

SMILES | esBAF inh | HSF-1 act | Wnt bcat act | HSF1 inh | MITF TRPM1 HTS | esBAF Ring1 qPCR | esBAF Fgf4 qPCR | esBAF Bmi1 qPCR | A549 tox SP | HepG2 cytotox SP | HEK293 cytotox SP
Cc1ccn2c(CC(C)(C)C)c(-c3ccc(F)cc3)nc2c1 | 65 | · | 55 | · | · | – | – | – | – | – | –
COc1cccc(Nc2cc(C)c3ccccc3n2)c1 | 66 | – | – | – | – | – | – | – | – | – | –
C[C@@H]1CN([C@H](C)CO)C(=O)c2cc(NS(=O)(=O)c3ccc(Cl)cc3)ccc2O[C@@H]1CN(C)S(=O)(=O)c1ccccc1 | – | · | · | · | · | · | · | · | · | · | ·
CCC(=O)Nc1nc(-c2ccc3c(c2)OCCO3)cs1 | ? | – | – | – | – | · | · | · | · | · | ·
Nc1nc(SCc2ccccc2)c2ncn(C3CCCCC3)c2n1 | 85 | · | – | · | – | – | 0.78 | – | – | – | –
O=C(Nc1ccc(Br)cc1)Nc1ccccc1F | ? | ? | – | – | – | · | · | · | · | · | ·
Nc1nc(SCc2ccccc2)cc(SCc2ccccc2)n1 | 65 | · | 39 | · | – | – | – | – | – | – | –
CC(=O)c1sc2nsc(SCCN3CCOCC3)c2c1N | · | – | – | – | · | · | · | · | · | · | ·
CC(=O)c1cccc(OCc2cc(C(=O)NCCC3=CCCCC3)no2)c1 | 83 | – | ? | – | – | – | – | – | – | – | –
COc1ccc(-n2nc(C(=O)NCC(=O)N3CCN(c4ccccc4F)CC3)c3ccccc3c2=O)cc1 | – | – | – | – | ? | – | ? | – | – | -66 | –
COc1ccc(Nc2cc(C)c3c(O)cccc3n2)cc1 | 57 | – | – | – | 130 | – | – | – | – | – | –
C[C@@H]1CN([C@H](C)CO)C(=O)Cc2cc(NC(=O)Nc3ccc(F)cc3)ccc2O[C@@H]1CN(C)C(=O)Nc1ccc(C(F)(F)F)cc1 | – | · | · | · | · | · | · | · | · | · | ·

From PubChem BioAssay
